The record followed here is PubChem BioAssay (EPA / NIEHS).

The source made the active and inactive calls. How the source made its calls: active means hit-call score of the fitted dose curve at least 0.9, where 1 is the maximum; inactive means score below 0.9.

Read-out in the assay: Thyroid Hormone Responsive (THRSP), THRSP (gene 7069)
In words: LTEA_HepaRG_THRSP: Life Technologies and Expression Analysis (LTEA) Assay for Thyroid Hormone Responsive (THRSP) using HepaRG (AID 2283536). Particulars: mRNA level, 48 h; actives raise or lower the signal. As to the method: LTEA_HepaRG is a cell based, multiplexed-readout assay that uses HepaRG, a human liver cell line, with measurements taken at 48 hours after chemical dosing on a 96-well plate.LTEA_HepaRG_THRSP is one of 102 assay component(s) measured in the LTEA HepaRG cell culture assay. It is a marker of NR mediated metabolism.Data from the assay component LTEA_HepaRG_THRSP was analyzed into 1 endpoint. This assay endpoint, LTEA_HepaRG_THRSP, was analyzed with bidirectional fitting relative to DMSO as the negative control and baseline of activity. Using a type of inducible reporter, measures of mRNA induction for gain or loss-of-signal activity can be used to understand regulation of transcription factor activity. To generalize the intended target to other relatable targets, this assay endpoint is annotated to the growth factor intended target family, where the subfamily is NR mediated metabolism.
A total of 1060 chemcials from the ToxCast library were tested in eight-point concentration-response experiments. Cell culture and cytotoxicity assays were conducted at Thermo Fisher Scientific's Custom Services facility (Madison, WI). A single lot of human HepaRG cells (Thermo Fisher Scientific, Frederick, MD) was used for the cell culture experiments. 96-well format collagen type I coated plates of human HepaRG cells were prepared using established methods. Briefly, cryopreserved HepaRG cells were thawed, plated at a density of approximately 100,000 cells/well in HepaRG Thaw, Plate, and General Purpose media (HPRG770, Thermo Fisher Scientific), and incubated for 48 hours. 0.5% DMSO was selected as vehicle control to balance the requisite need of DMSO in HepaRG cultures to maintain differentiation (for example, baseline metabolism, proportions of hepatocytes vs. cholangiocytes), while enabling further hepatic receptor pathway activation (for example, PXR and CAR) in response to chemical exposure. 48 hours after plating, the culture medium was replaced with HepaRG Serum-Free Incudtion Media. Cells were exposed to each test chemical in duplicate and maintained in CO2 incubators for another 48 hours. Chemical plates were thawed to room temperature and 200x concentrations of treatment groups were prepared. 8-point conentration-reponse curves were made with the highest exposure at 100 uM, followed by half-log dilutions, all in 0.5% DMSO. Each test plate contained variouse controls, induction positive controls (1mM phenobarbital), cytotoxicity positive controls ([…] aflatoxin B1), vehicle controls (0.5% DMSO), and total lysis controls (0.5% DMSO). Cell morphology images were taken using an Essen IncuCyte FLR automated microscope, with six 96-well plates imaged in about 24 minutes. Images were captured and exported and JPEG files. Spent culture media was transfered to black-well plates for the LDH assay, and remaining media was sorted at -80 C for later use. Cells were treated with RLT buffer and frozen until shipped for gene expression analysis. Total RNA was isolated from the cell suspension in 75 uL of Buffer RLT (Qiagen, Germantown, MD 20874) by Quintiles/Expression Analysis (Durham, NC) using a custom isolation procedure. Total RNA from each plate well was transferred to a preamplification plate. Fluidigm's 96.96 Dynamic ArrayTM (Fluidigm, Amsterdam, the Netherlands) technology was used for gene expression analyses by quantitative reverse transcription polymerase chain reaction (qRT-PCR, performed by Quintiles/Expression Analysis, Durham, NC)89. Standard TaqManTM Assays (Applied Biosystems/ThermoFisher Scientific, Foster City, CA) were used to assess the expression of 93 genes selected based on their selectivity and sensitivity to important hepatic receptors known to be modulated by environmental chemicals; importance in human hepatocyte functionality; and hepatotoxicity. […]
With `OCC(CO)(CBr)CBr`, the compound was called inactive.

In the case of `N=C(N)c1ccc(OCCCCCOc2ccc(C(=N)N)cc2)cc1`, the AC50 was 8.04 µM (active).

As to `CS(=O)(=O)c1ccc([C@@H](CC2CCCC2)C(=O)Nc2cnccn2)cc1Cl`, the half-maximal activity concentration (AC50) was 63.5 µM (active).

As for `CCCCC(CC)C(=O)O` (stereo unspecified), the outcome was inactive.

In the case of `O=C(c1ccccc1)c1ccccc1`, the result was inactive.

Take `Cc1[nH]nc2c1N=C(c1ccccc1Cl)c1cc([N+](=O)[O-])ccc1N2`: the AC50 was 8.84 µM (active).

In the case of `CC(=O)Nc1ccc(O)cc1`, the compound was classed as inactive.

Take `CN(C)CCOC(c1ccccc1)c1ccccc1`: the AC50 is 58.4 µM (active).

For the compound `CCCCCCCCCCCCCCC`, the result was inactive.

In the case of `O=C1NS(=O)(=O)c2ccccc21`, the compound was called inactive.

Consider `CCC(C)c1ccccc1O` (stereo unspecified), for which the outcome was inactive.

On to `CCCCC=O`, for which the result was inactive.

For the compound `O=C(CCCN1CCC(O)(c2ccc(Cl)cc2)CC1)c1ccc(F)cc1`, the result was inactive.

Regarding `CCCCc1oc2ccccc2c1C(=O)c1cc(I)c(OCCN(CC)CC)c(I)c1`, the half-maximal activity concentration (AC50) is 68.7 µM (active).

For `CN(Cc1cnc2nc(N)nc(N)c2n1)c1ccc(C(=O)N[C@@H](CCC(=O)O)C(=O)O)cc1`, the AC50 was 0.167 µM (active).

In the case of `CCCCCCCCCCCCOS(=O)(=O)O`, the concentration at half-maximal activity (AC50) is 80.5 µM (active).
